Inconclusive results are not listed. A call without a number means that no potency is given here. A number with no mark means an inactive call. Calls of active or inactive are those of the source. Calls come from the whole dose curve; as a rule, active = well fitted inhibition curve with a large enough effect in the repeat runs; inconclusive = weak or mixed curves; inactive = flat fitted curve, though single readings scatter.
Assay: qHTS assay to identify small molecule HDAC inhibitors (AID 1259364); note: nearly all actives have a fitted effect of over 45% in size; for activity change, negative = inhibition: top concentration of the series differs between compounds
Settings: HCT-116 HDAC-Glo I/II luminescence, 2 h; series mostly up to 92.4 µM
Source text: U.S. Tox21 Program National Center for Advancing Translational Sciences [NCATS] NIH Chemical Genomics Center [NCGC] U.S. Environmental Protection Agency [EPA] National Institutes of Environmental Health Sciences [NIEHS] National Toxicology Program [NTP] U.S. Food and Drug Administration [FDA] Tox21 Assay Overview: Histone deacetylases (HDACs) are a group of epigenetic enzymes that regulate gene expression by histone deacetylation. HDACs are capable of introducing epigenetic modifications and such aberrations contribute to the onset and progression of several human diseases, thus making HDACs a popular therapeutic target. For identifying endogenous class I/II HDAC inhibitors a homogenous, luminogenic HDAC I/II cell based assay was used to measure the relative activity of class I and II HDACs from cells. Wild type HCT-116 cells were used to screen Tox21 libraries for identifying class I/II HDAC inhibitors.
Tox21 Assay Protocol Summary: HCT-116 cells were dispensed at 1,500 per well in 5uL of culture medium into white solid bottom 1536-well plates (Greiner Bio-One, Monroe, NC) using a Multidrop Combi (Thermo Scientific, Waltham, MA) dispenser. The assay plates were incubated at 37 C and 5% CO2 for an overnight, and then 23nL of compounds dissolved in DMSO and positive control were transferred using a Pintool station (Wako, San Diego, CA). The assay plates were incubated at 37C and 5% CO2 for 2hr. After compound treatment, 4uL of HDAC-Glo reagent (Promega Corporation, Madison, WI) was added to each well of the assay plates using Flying Reagent Dispenser (FRD, Aurora Discovery, San Diego, CA) and incubated the assay plates at room temperature for 30min. The luminescence signal was quantified using a ViewLux plate reader (Perkin Elmer, Shelton, CT).
Potency is the fitted concentration of half-maximal effect.

With CN1CCN(CCCN2c3ccccc3Sc3ccc(C(F)(F)F)cc32)CC1 as the compound, how does the Potency read?
The Potency was “inactive”.

Which Potency does the source give for CCC(O)CO (stereo not given) here?
The Potency was “inactive”.

With NC(=O)c1ccccc1Cl as the compound, how does the Potency read?
Its Potency is “inactive”.

For CCC(=O)OC/C=C(\C)CCC=C(C)C, which Potency is on record?
The Potency was “inactive”.

With CCCCCCCCc1ccc(Nc2ccc(CCCCCCCC)cc2)cc1 as the compound, how does the Potency read?
Its Potency is “inactive”.

Which Potency does the source give for Nc1cccnc1N here?
The Potency was “inactive”.

Which Potency does the source give for CSc1nnc(C(C)(C)C)c(=O)[nH]1 here?
The Potency was “inactive”.

For CN(C)CCOc1ccc(/C(=C(/CCCl)c2ccccc2)c2ccccc2)cc1, which Potency is on record?
The Potency was “inactive”.

For C/C=C/C(=O)C1=C(C)C=CCC1(C)C, which Potency is on record?
The Potency was “inactive”.

With O=C1C=CC(=O)N1c1cccc(N2C(=O)C=CC2=O)c1 as the compound, how does the Potency read?
Its Potency is “inactive”.

For CN1CC[C@H](c2c(O)cc(O)c3c(=O)cc(-c4ccccc4Cl)oc23)[C@H](O)C1, which Potency is on record?
Its Potency is “inactive”.

For O=C1OC(=O)c2cc(-c3ccc4c(c3)C(=O)OC4=O)ccc21, which Potency is on record?
Its Potency is “inactive”.

With O=[N+]([O-])c1ccc(CO)cc1 as the compound, how does the Potency read?
Its Potency is “inactive”.

For NC(=O)C1CO1 (stereo not given), which Potency is on record?
Its Potency is “inactive”.

Which Potency does the source give for Clc1ccc2c(Cl)ccnc2c1 here?
The Potency was “inactive”.

Which activity change, negative = inhibition does the source give for COc1cc2ncnc(Nc3cccc(Cl)c3)c2cc1OC here?
Its activity change, negative = inhibition is -7.18% [at 19 µM].

With O=C(Nc1ccccc1)c1cc(Cl)ccc1O as the compound, how does the Potency read?
The Potency was 0.686 µM (active).

With c1ccc(-c2nc3ccccc3[nH]2)cc1 as the compound, how does the Potency read?
Its Potency is 2.43 µM (active).

Which Potency does the source give for CCOC(=O)C1=NN(c2ccc(Cl)cc2Cl)C(C)(C(=O)OCC)C1 (stereo not given) here?
Its Potency is “inactive”.

With Oc1ccc(Cl)cc1C1CCCC1 as the compound, how does the Potency read?
Its Potency is “inactive”.

For Cn1ccnc1, which Potency is on record?
The Potency was “inactive”.

With CO[Si](OC)(c1ccccc1)c1ccccc1 as the compound, how does the Potency read?
Its Potency is “inactive”.

For CCNc1nc(NC(C)(C)C)nc(OC)n1, which Potency is on record?
The Potency was “inactive”.

Which Potency does the source give for Nc1ccc(Cl)c([N+](=O)[O-])c1 here?
The Potency was “inactive”.

For CCCC(C)C=O (stereo not given), which Potency is on record?
Its Potency is “inactive”.

With CCCCC/C=C\C=C\C(=O)OCC as the compound, how does the Potency read?
Its Potency is “inactive”.

With CN(C[C@@H](CC[N+]12CCC(C3CCCCC3)(CC1)CC2)c1ccc(Cl)c(Cl)c1)C(=O)c1cc(C(F)(F)F)cc(C(F)(F)F)c1 as the compound, how does the Potency read?
The Potency was “inactive”.

With O=S(=O)(c1ccc(OCc2ccccc2)cc1)c1ccccc1O as the compound, how does the Potency read?
The Potency was “inactive”.

Which Potency does the source give for C[C@H]1O[C@@H](O[C@H]2CC[C@@]3(C)[C@H](CC[C@@H]4[C@@H]3C[C@@H](O)[C@]3(C)[C@@H](C5=CC(=O)OC5)CC[C@]43O)C2)C[C@H](O)[C@@H]1O[C@H]1C[C@H](O)[C@H](O[C@H]2C[C@H](O)[C@H](O[C@@H]3O[C@H](CO)[C@@H](O)[C@H](O)[C@H]3O)[C@@H](C)O2)[C@@H](C)O1 here?
The Potency was “inactive”.

With COc1cc(C(C)C)ccc1C as the compound, how does the activity change, negative = inhibition read?
Its activity change, negative = inhibition is 3.05% [at 19 µM].

With CC1CCC(C(C)(C)O)CC1 (stereo not given) as the compound, how does the Potency read?
Its Potency is “inactive”.

With CSc1ccc(O)cc1C as the compound, how does the Potency read?
The Potency was “inactive”.

For COc1cc(OC)nc(NC(=O)NS(=O)(=O)Nc2ccccc2C(=O)N(C)C)n1, which Potency is on record?
Its Potency is “inactive”.

Which Potency does the source give for N#Cc1nc(Cl)c(Cl)c(Cl)c1Cl here?
The Potency was “inactive”.

Which Potency does the source give for CC(Cc1ccc(O)c(O)c1)C(C)Cc1ccc(O)c(O)c1 (stereo not given) here?
The Potency was “inactive”.

For C=C1C(CCl)(CCl)C2(Cl)C(Cl)C(Cl)C1(Cl)C2(Cl)Cl (stereo not given), which Potency is on record?
Its Potency is “inactive”.

Which Potency does the source give for C=C1CC[C@H]2O[C@]2(C)CC[C@@H]2[C@@H]1CC2(C)C here?
Its Potency is “inactive”.

With CCOC(=O)[C@H](C)O as the compound, how does the Potency read?
The Potency was “inactive”.

Which Potency does the source give for CCOc1ccc([N+](=O)[O-])cc1 here?
Its Potency is “inactive”.

With CC(C)=NNC(N)=S as the compound, how does the Potency read?
The Potency was “inactive”.

Reference: PubChem BioAssay (Tox21)
